The nature of assay [1]: NCI Yeast Anticancer Drug Screen. Data for the rad50 strain (AID 155).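 Also: 0% = growth of vehicle-only cultures of the same strain.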 The settings on record: S. cerevisiae rad50 strain growth inhibition; at 50.0 µM; active compounds read high. The gist of the method: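 A DNA repair-deficient yeast mutant serves as the test organism; compound-induced growth inhibition is calculated against vehicle-treated cells.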
Assay [2] is described as follows: NCI Yeast Anticancer Drug Screen. Data for the mec2-1 strain (AID 157). The settings on record: S. cerevisiae mec2-1 strain, at 50.0 µM, active compounds read high. The gist of the method: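 Each compound was tested on mec2-1 yeast, a strain altered in DNA damage repair or cell cycle control. Growth inhibition is reported relative to vehicle.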
A short description of assay [3]: NCI Yeast Anticancer Drug Screen. Data for the sgs1 mgt1 strain (AID 161).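 Also: 0% = growth of cultures given vehicle only.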 The settings on record: S. cerevisiae sgs1 mgt1 strain, at 50.0 µM, active compounds read high. The method in brief: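 Read-out: growth inhibition vs vehicle controls. Cells: mutant yeast strain deficient in DNA damage repair.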
A short description of assay [4]: NCI Yeast Anticancer Drug Screen. Data for the cln2 rad14 strain (AID 165).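 Also: 0% = growth equal to vehicle treated cultures.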 The settings on record: S. cerevisiae cln2 rad14 strain, at 50.0 µM, active compounds read high. The method in brief: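 Test compounds were added to cln2 rad14 yeast cultures; inhibition of growth was then determined by comparison with vehicle treatment.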
Assay [5] in a line: NCI Yeast Anticancer Drug Screen. Data for the bub3 strain (AID 167). The note with it: S. cerevisiae bub3 mutant strain, at 50.0 µM, active compounds read high. The method in brief: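 Inhibition values come from growth of compound-treated mutant yeast normalised to vehicle-treated controls.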
The nature of assay [6]: NCI Yeast Anticancer Drug Screen. Data for the mlh1 rad18 strain (AID 175). The note with it: S. cerevisiae mlh1 rad18 strain growth inhibition; at 50.0 µM; active compounds read high. The gist of the method: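 Inhibition values reflect reduced growth of mutant yeast versus vehicle-treated controls following compound exposure; the mutations affect DNA damage repair.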

The values below come from PubChem BioAssay (NCI).

Molecules are shown by their SMILES. This is part of a sample that, as a whole, favours compounds with a hit. Of some 79,000 tested, about 15% had one in any assay. A number with no mark means an inactive call. Active and inactive are the calls of the source. Rule as the data show it: active = growth inhibition above about 70%; inactive = the rest.

As for `O=[N+]([O-])c1ccccc1Sc1ccc2c3c(cccc13)CN(CCCO)C2`, the growth inhibition in assay [1] is 66.3%; in assay [2], 7.05%; in assay [3] it was 47.6%; in assay [4] it was 6.8%; in assay [5], 7.15%; in assay [6] it was 50.9%.

Consider `CCC[C@@H]1C[C@@H](OC(=S)SC)C[C@H]2CCC(=O)N12`, for which the growth inhibition in assay [1] was -3.1%; in assay [2] it was -9.6%; in assay [3], -7.85%; in assay [4] it was -4.9%; in assay [5], 44.9%; in assay [6] it was -16.6%.

Consider `COc1ccc(-c2ccc(OC)cc2)cc1`, for which the growth inhibition is 2.9% in assay [1]; -2.75% in assay [2]; -3.8% in assay [3]; -0.65% in assay [4]; 21.4% in assay [5]; 3% in assay [6].

For the molecule `CCCCCn1[nH]nc(C(=O)OC)c1=O` (tested in a mixture with another compound), the growth inhibition is 18.8% in assay [1]; 17.1% in assay [2]; 23.1% in assay [3]; 27.5% in assay [4]; 30.5% in assay [5]; 34.4% in assay [6].

Turning to `O=S(=O)(O)c1ccccc1O`, the growth inhibition is -0.1% in assay [1]; -3.35% in assay [2]; -2.75% in assay [3]; -44.4% in assay [4]; -19.9% in assay [5]; 1.95% in assay [6].

In the case of `CC1([N+](=O)[O-])COC2(CCCC2)OC1`, the growth inhibition in assay [1] is 26.4%; in assay [2] it was 12.2%; in assay [3] it was 4.75%; in assay [4], -21.8%; in assay [5], -12.9%; in assay [6] it was 33.6%.

For the molecule `COc1cccc2c1oc(=O)c1ccccc12`, the growth inhibition was 9.55% in assay [1]; -6.75% in assay [2]; -19.6% in assay [3]; -66.8% in assay [4]; -2.35% in assay [5]; -5.85% in assay [6].

In the case of `CC1=CC(=Nc2ccc(N(C)C)cc2)C(C)=CC1=O`, the growth inhibition is -11.1% in assay [1]; -28.3% in assay [2]; -2.4% in assay [3]; -30.6% in assay [4]; 5.4% in assay [5]; -4.35% in assay [6].

Take `CSC1=NC(C)(C)N=C(Oc2cc(Cl)cc(Cl)c2)N1`: the growth inhibition was -14.9% in assay [1]; -22.3% in assay [2]; -24.9% in assay [3]; -8.7% in assay [4]; -27.5% in assay [5]; -9.8% in assay [6].

For `COc1ccc(OC)c(N=Cc2cccs2)c1`, the growth inhibition in assay [1] is 14.6%; in assay [2], 5.95%; in assay [3], 20.9%; in assay [4], 15.1%; in assay [5] it was 16.2%; in assay [6], 22.1%.

On to `C=C(CC/C=C\CO)[Si](C)(C)C`, for which the growth inhibition was -10.5% in assay [1]; -20.1% in assay [2]; 1.05% in assay [3]; 7.35% in assay [4]; 9.95% in assay [5]; -9.5% in assay [6].

Consider `COc1ccccc1NCS(=O)(=O)O`, for which the growth inhibition is -7.2% in assay [1]; -2.5% in assay [2]; -5.95% in assay [3]; -60.2% in assay [4]; 11.2% in assay [5]; -8.1% in assay [6].

Consider `COc1ccc(Cc2nnc(SC)n2-c2ccc(F)cc2)cc1OC`, for which the growth inhibition in assay [1] is 8.7%; in assay [2], -8.25%; in assay [3], 21%; in assay [4], 6.15%; in assay [5], 25.2%; in assay [6], 16.6%.

Consider `C=C1C(=C)C2C=CC1C1C3C(c4ccccn4)=NN=C(c4ccccn4)C3C21` (stereo unspecified), for which the growth inhibition is 54.4% in assay [1]; 66.2% in assay [2]; 68.8% in assay [3]; 74.5% (active) in assay [4]; 66.6% in assay [5]; 62.5% in assay [6].

For the molecule `O=CNC1(CO)CCCCC1`, the growth inhibition is -2.4% in assay [1]; -3.4% in assay [2]; -7.05% in assay [3]; -38.8% in assay [4]; -18.1% in assay [5]; 7.9% in assay [6].

For `OCc1c(CO)c(C(F)(F)F)n2c1CCC2`, the growth inhibition in assay [1] is 9.9%; in assay [2] it was -4.1%; in assay [3] it was 9.15%; in assay [4], -14.3%; in assay [5] it was 9.65%; in assay [6], 2.55%.

Regarding `CC(=O)CCC(CCCC(CCC(C)=O)[N+](=O)[O-])[N+](=O)[O-]` (stereo unspecified), the growth inhibition in assay [1] is -7.3%; in assay [2] it was 15.3%; in assay [3], 0.9%; in assay [4], -9.4%; in assay [5], 13.9%; in assay [6] it was 4.15%.

For the molecule `CC/C(Cl)=N\OC(=O)Nc1ccccc1OC(F)(F)F`, the growth inhibition in assay [1] is -24.1%; in assay [2] it was -15.4%; in assay [3], 87.2% (active); in assay [4], -13.6%; in assay [5] it was 18.6%; in assay [6], -89.6%.

Take `COc1cc([N+](=O)[O-])cc(C(C)=O)c1O`: the growth inhibition was 17.9% in assay [1]; 37.2% in assay [2]; 31.5% in assay [3]; 2.45% in assay [4]; 15.1% in assay [5]; 38.5% in assay [6].

Regarding `C1=CCC(C(Cc2ccccc2)N2CCCCC2)CC1` (stereo unspecified), the growth inhibition in assay [1] was 15.8%; in assay [2], 1%; in assay [3] it was 23.9%; in assay [4], -27.4%; in assay [5] it was 11.2%; in assay [6], 24.1%.

Take `CCCC(=O)Oc1ccc(Cl)cc1`: the growth inhibition in assay [1] was 12.9%; in assay [2] it was -4.45%; in assay [3], 1.35%; in assay [4] it was 20.1%; in assay [5], 1.45%; in assay [6], -6.65%.
